Measurements published in the supplement of paper PMC12494721.
Counter-ions that a name gives are not always drawn.

Columns and labels:
Details in all cases: 20 µM; incubation time: 27 h, anaerobic, 37 °C;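 for the amine columns active = adjusted P below 0.05 in both replicates with a change the same way and a mean fold change under 0.8 or over 1.25; inactive = the rest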
[1] = system: Clostridium sporogenes DSM 1664; assay: growth (OD595) fold change vs plate DMSO controls (fold change (ratio)); higher = more growth
How it was run: (§1)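 Anaerobic mGAM cultures in 96-well plates were grown for 27 h at 37 °C, and absorbance was then read at 595 nm. After blank and compound background correction with 20 µM compound solutions in water, a calibration factor of 5 gave OD. Growth is the fold change relative to the median of each plate's DMSO controls. Values are means of 2 biological replicates, with fold changes above 1.5 set to NA.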

[2] = system: Escherichia coli IAI1; assay: as above
How it was run: as §1

[3] = system: Klebsiella aerogenes DSM 30053; assay: as above
How it was run: as §1

[4] = system: Ruminococcus gnavus DSM 108212; assay: as above
How it was run: as §1

[5] = system: Klebsiella aerogenes DSM 30053; assay: fold change of Histamine concentration vs plate DMSO controls (fold change (ratio)); higher = more amine produced, active = hit call of the paper (significant change in both replicates, either direction)
How it was run: (§2)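 Extracts of whole anaerobic mGAM cultures were analysed for amines by LC–triple-quadrupole MS with dynamic MRM and external calibration curves, with drift corrected within batch. Four gut strains were grown at 37 °C for 27 h in 80 µL wells with compounds at 20 µM final, sweeteners at 50 µM final. Each value expresses fold change over plate DMSO controls. The average of 2 biological replicates is shown.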

[6] = system: Clostridium sporogenes DSM 1664; assay: fold change of Tryptamine concentration vs plate DMSO controls (fold change (ratio)); higher = more amine produced, active = hit call of the paper (significant change in both replicates, either direction)
How it was run: as §2

[7] = system: Ruminococcus gnavus DSM 108212; assay: as above
How it was run: as §2

[8] = system: Escherichia coli IAI1; assay: fold change of Putrescine concentration vs plate DMSO controls (fold change (ratio)); higher = more amine produced, active = hit call of the paper (significant change in both replicates, either direction)
How it was run: as §2

[9] = system: Klebsiella aerogenes DSM 30053; assay: as above
How it was run: as §2

[10] = system: Escherichia coli IAI1; assay: fold change of Cadaverine concentration vs plate DMSO controls (fold change (ratio)); higher = more amine produced, active = hit call of the paper (significant change in both replicates, either direction)
How it was run: as §2

[11] = system: Klebsiella aerogenes DSM 30053; assay: as above
How it was run: as §2

[12] = system: Ruminococcus gnavus DSM 108212; assay: fold change of 2-Phenylethylamine concentration vs plate DMSO controls (fold change (ratio)); higher = more amine produced, active = hit call of the paper (significant change in both replicates, either direction)
How it was run: as §2

Row | Compound | growth [1] | growth [2] | growth [3] | growth [4] | fold change of Histamine concentration [5] | fold change of Tryptamine concentration [6] | fold change of Tryptamine concentration [7] | fold change of Putrescine concentration [8] | fold change of Putrescine concentration [9] | fold change of Cadaverine concentration [10] | fold change of Cadaverine concentration [11] | fold change of 2-Phenylethylamine concentration [12]
1 | ClC1C(Cl)C(Cl)C(Cl)C(Cl)C1Cl (stereo unspecified) | 1.06 | 1 | 1 | 1.14 | 0.984 (inactive) | 0.972 (inactive) | 0.98 (inactive) | 1 (inactive) | 1 (inactive) | 1.02 (inactive) | 0.994 (inactive) | 0.979 (inactive)
2 | CC(C)OC(=O)C(C(=O)OC(C)C)=C1SCCS1 | 1.07 | 0.971 | 1.02 | 1.08 | 0.989 (inactive) | 0.999 (inactive) | 1 (inactive) | 1.02 (inactive) | 1 (inactive) | 0.976 (inactive) | 1 (inactive) | 0.956 (inactive)
3 | CC1(C(=O)Nc2ccc(O)c(Cl)c2Cl)CCCCC1 | 0.939 | 1.02 | 1 | 1.22 | 0.992 (inactive) | 0.999 (inactive) | 0.96 (inactive) | 0.992 (inactive) | 0.99 (inactive) | 1.03 (inactive) | 1 (inactive) | 0.987 (inactive)
4 | NCCCNCCSP(=O)(O)O [Amifostine] | 0.94 | 1 | 1.12 | 1.38 | 0.978 (inactive) | 1.01 (inactive) | 1.03 (inactive) | 1 (inactive) | 0.999 (inactive) | 1.01 (inactive) | 0.999 (inactive) | 1.01 (inactive)
5 | C#C[C@]1(O)CC[C@H]2[C@@H]3CCC4=CC(=O)CC[C@]4(C)[C@H]3CC[C@@]21C [Ethisterone] | 0.939 | 1.07 | 1.01 | 0.986 | 1.05 (inactive) | 1.02 (inactive) | 1 (inactive) | 1.03 (inactive) | 1.04 (inactive) | 0.988 (inactive) | 0.997 (inactive) | 1.04 (inactive)
6 | CCCC1COC(Cn2cncn2)(c2ccc(Cl)cc2Cl)O1 (stereo unspecified) | 0.938 | 1.03 | 0.987 | 0.947 | 0.975 (inactive) | 1.04 (inactive) | 1.08 (inactive) | 0.977 (inactive) | 0.946 (inactive) | 0.939 (inactive) | 0.993 (inactive) | 1.17 (inactive)
7 | c1ccc2c(c1)ccc1c3ccccc3sc21 [Benzo[b]naphtho[2,1-d]thiophene] | 0.989 | 0.988 | 1.11 | 1.07 | 1.02 (inactive) | 0.962 (inactive) | 1.01 (inactive) | 1.01 (inactive) | 1.03 (inactive) | 0.992 (inactive) | 1.01 (inactive) | 0.99 (inactive)
8 | OC(c1ccccc1)(c1ccccc1)C1CCNCC1 [Azacyclonol] | 1.09 | 1.01 | 1.01 | 1.1 | 1.06 (inactive) | 1.02 (inactive) | 1.07 (inactive) | 1.02 (inactive) | 1.01 (inactive) | 0.849 (inactive) | 1 (inactive) | 1.06 (inactive)
9 | O=C1C=C(N(Cc2ccc(Cl)nc2)CC(F)F)CO1 | 0.968 | 1.01 | 0.997 | 0.923 | 1.02 (inactive) | 1.15 (inactive) | 1.1 (inactive) | 0.94 (inactive) | 1 (inactive) | 0.933 (inactive) | 1.01 (inactive) | 1.15 (inactive)
10 | CS(=O)(=O)NC(=O)c1cc(Oc2ccc(C(F)(F)F)cc2Cl)ccc1[N+](=O)[O-] | 0.96 | 0.996 | 1.08 | 1 | 0.93 (inactive) | 0.985 (inactive) | 1.02 (inactive) | 1.04 (inactive) | 1.01 (inactive) | 1.01 (inactive) | 1.02 (inactive) | 0.99 (inactive)
11 | COc1cccc(C2(O)CCCCC2CN(C)C)c1 (stereo unspecified) [Tramadol hydrochloride] | 1.04 | 0.988 | 0.985 | 1.12 | 1.04 (inactive) | 1.06 (inactive) | 0.925 (inactive) | 1.05 (inactive) | 1.02 (inactive) | 0.969 (inactive) | 1 (inactive) | 0.873 (inactive)
12 | COc1cc(C)c(C(=O)c2c(OC)ccc(Br)c2C)c(OC)c1OC | 1.04 | 1.05 | 1.04 | 1.1 | 0.967 (inactive) | 0.978 (inactive) | 1.01 (inactive) | 1.02 (inactive) | 1.02 (inactive) | 1.07 (inactive) | 1.01 (inactive) | 1 (inactive)
13 | CO[C@]12C[C@@H](COC(=O)c3cncc(Br)c3)CN(C)[C@@H]1Cc1cn(C)c3cccc2c13 [Nicergoline] | 0.937 | 1 | 1.03 | 0.96 | 0.955 (inactive) | 0.994 (inactive) | 0.968 (inactive) | 0.98 (inactive) | 0.99 (inactive) | 0.908 (inactive) | 1.02 (inactive) | 0.888 (inactive)
